# uPA generation = qHTS for Inhibitors of Cell Surface uPA Generation. cell surface uPA generation assay, qHTS. Potency, µM (highest dose often 38.3 µM), for inactives: at the top dose activity change, negative = inhibition, hits mostly inhibitors. hit rate 0.31% among 330,000. AID 540303, 2011; active = well fitted inhibition curve with a large enough effect; inconclusive = small, poorly fitted or top-dose-only effect; inactive = no such curve, though single readings can be large or run the other way; tested in mouse RAW 264.7 cells; note: potency is the fitted concentration of half-maximal effect; % is set by controls: 0 for no effect and ±100 for the full control effect; nearly all actives have a fitted effect of over 55% in size
# GLP1R ag = qHTS of GLP-1 Receptor Agonists; Glucagon-like peptide 1 receptor (Homo sapiens), P43220; HEK293 GLP-1R CRE-luciferase, luminescence, 4-6 h; cells express a hypersensitive GLP-1R form; Potency, µM (titrated, usually from 45.6 µM), for inactives: at the highest dose activation, hits mostly activators; hit rate 0.007% among 380,000; AID 624172, 2012; note: potency is the fitted concentration of half-maximal effect; % of control where 0% means no effect
# Target sequence (P43220 whole entry, looked up): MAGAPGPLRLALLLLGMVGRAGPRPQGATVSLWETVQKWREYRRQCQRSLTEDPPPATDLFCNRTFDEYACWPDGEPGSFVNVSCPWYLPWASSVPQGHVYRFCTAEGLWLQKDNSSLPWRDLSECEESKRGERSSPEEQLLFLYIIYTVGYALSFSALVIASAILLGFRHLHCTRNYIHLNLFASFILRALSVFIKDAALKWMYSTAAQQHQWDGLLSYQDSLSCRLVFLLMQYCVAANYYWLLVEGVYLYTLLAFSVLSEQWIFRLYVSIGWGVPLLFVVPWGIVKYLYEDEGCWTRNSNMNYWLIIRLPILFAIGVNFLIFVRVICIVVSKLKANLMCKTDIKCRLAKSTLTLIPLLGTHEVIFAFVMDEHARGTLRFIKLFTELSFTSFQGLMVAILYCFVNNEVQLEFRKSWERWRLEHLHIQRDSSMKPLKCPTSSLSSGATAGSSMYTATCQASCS
# GLP1R cytotox = qHTS of GLP-1 Receptor Inverse Agonists: Cytotox Screen; hit rate 0.13% among 410,000; Potency, µM (top dose mostly 38.3 µM), for the others: top-dose activity change, negative = inhibition, hits mostly inhibitors; AID 624418, 2012; HEK293 cAMP-luciferase reporter cells, luminescence, 24 h;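 note: loss of luciferase light is scored as toxicity; potency is the fitted concentration of half-maximal effect; % is set by controls: 0 for no effect and ±100 for the full control effect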
#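 A 23 nL compound transfer followed 12 hours of cell culture at 37 deg C; exposure then lasted 24 hr. Luciferase assay detection reagent was dispensed and plates read for luminescence after a 12 min room-temperature wait.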
# MmCpn inh = Inhibitors of TCP-1 ring complex (TRiC) of Methanococcus maripaludis (MmCpn): qHTS; hit rate 0.031% among 330,000; Potency, µM (titrated, usually from 76.9 µM), for inactives: top-dose activity, negative = inhibition, hits mostly inhibitors; Chaperonin Mm-Cpn (Methanococcus maripaludis); purified Mm-Cpn ATPase, ADP Transcreener TR-FRET; note: potency is the fitted concentration of half-maximal effect; % is set by controls: 0 for no effect and ±100 for the full control effect; nearly all actives have a fitted effect of over 80% in size
#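 Purified archaeal chaperonin (25 nM final) was preincubated with compound for 10 min at 37°C, then ATP (10 uM final) was added for 30 min at 37°C in Tris pH 7.4/KCl/MgCl2/DTT buffer. ADP was quantified by HTRF Transcreener TR-FRET.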
# GLP1R inv ag = qHTS of GLP-1 Receptor Inverse Agonists (Inhibition Mode) | hit rate 1.6% among 410,000 | AID 624417, 2012 | HEK293 GLP-1R CRE-luciferase, luminescence, 24 h; GLP-1R form is constitutively active | Potency, µM (titrated, usually from 38.3 µM), for inactives: top-dose activity change, negative = inhibition, usual class: inhibitors | Glucagon-like peptide 1 receptor (Homo sapiens), P43220; note: potency is the fitted concentration of half-maximal effect; % is set by controls: 0 for no effect and ±100 for the full control effect; nearly all actives have a fitted effect of over 55% in size
#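 Cells are plated, allowed 12 hours at 37 deg C, then treated with compounds for 24 hr before luciferase detection reagent is added and luminescence is read after 12 min at room temperature. The HEK293 line carries constitutively active GLP-1R with a cAMP-responsive reporter.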
# CCT modulator = High-Throughput Screening for Modulators of Cytosolic Chaperonin Activity. AID 651819, 2012. hit rate 0.3% among 360,000. purified chaperonin ATPase assay, HTRF ADP detection, 30 min. activity change, % (test concentration not listed), hits read low; in the data active = activity change below about -30%; note: % is set by controls: 0 for no effect and ±100 for the full control effect
#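 ATPase activity: ADP formed was measured by HTRF Transcreener (665/615 nm ratio) after 30 min at 37 deg C with 10 uM ATP. Compounds screened at one 76 uM concentration against 40 or 20 nM TRiC in Tris pH 7.4/KCl/MgCl2/DTT buffer.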
# * hit, by the source's call; ? = inconclusive; / = no result given; ! = a repeat was not active; [ ] = remark or other dose. Hits are enriched below; roughly 2.2% of the tested compounds scored in any of these assays. Unless noted, calls come from the whole dose curve; as a rule, active = well fitted curve in the direction sought with a large enough effect; inconclusive = small, poorly fitted or top-dose-only effect, or another doubt; inactive = no such curve, though single readings can be large; an effect the other way counts as inactive or inconclusive.
SMILES,uPA generation,GLP1R ag,GLP1R cytotox,MmCpn inh,GLP1R inv ag,CCT modulator
CCN(c1ccccc1)S(=O)(=O)c1ccc(NC(=O)c2cc(=O)c3c(C)cc(C)cc3o2)cc1,/,/,8%,/,14%,/
CC(C)(C)OC(=O)N(CCc1ccccc1)Cc1cccc(OCc2cccc(NC(=O)C3CCCC3)c2)c1,6%,18%,-11%,/,10µM*,-1
Cc1cc(C)nc(N/N=C/C=C/c2ccccc2)n1,2%,-6%,11µM*,-3%,?,0
Cc1nc(Nc2nc(CSc3nc4ccccc4[nH]3)cc(=O)[nH]2)nc2ccccc12,?,-4%,?,-1%,1.1µM*,1
CCOc1ccc(C(c2c(O)cc(C)n(CCOC)c2=O)N2CCC(C)CC2)cc1 (stereo not drawn),/,/,-5%,/,10%,/
Cc1ccc2ncc(C(=O)c3ccc(C)c(C)c3)c(S(=O)(=O)c3ccc(F)cc3)c2c1,/,/,-17%,/,13µM*,/
CC(C)c1ccc(NC(=O)C2CCCN2S(=O)(=O)c2ccc3nc(-c4ccccc4)[nH]c3c2)cc1 (stereo not drawn),/,/,-13%,/,8.9µM*,/
Cc1ccc2c(c1)c1c(n2CC(O)Cn2c(C)nc3ccccc32)/C(=N\O)CCC1 (stereo not drawn),8%,-12%,?,6%,10µM*,0
Cc1ccc(NC(NC(=O)c2cccs2)C(Cl)(Cl)Cl)cc1 (stereo not drawn),-11%,-11%,-3%,0%,?,-6
C=CCn1nc([N+](=O)[O-])nc1Sc1cccc2cccnc12,-9%,-21%,2.8µM*,1%,?,0
COc1ccc(NS(=O)(=O)c2ccc(C)c(NC(=O)NC3CCCCC3)c2)cc1,4%,2%,-4%,0%,?,-1
C=C(C)CNC(=S)N=Nc1c(O)[nH]c2ccc([N+](=O)[O-])cc12,1%,10%,4.5µM*,1%,-73%,-4
O=C(CNC(=O)c1ccc2c(c1)OCO2)Nc1cccc(Br)c1,0%,8%,3%,-9%,?,-2
CCC1Nc2ncnc(N3CCCCC3)c2N(Cc2ccc(Cl)cc2)C1=O (stereo not drawn),-28%,-1%,-36%,0%,10µM*!,-1
CN(C)S(=O)(=O)c1ccc(N2CCCC2)c(C(=O)NNC(=O)c2ccc(Br)cc2)c1,5%,14%,5%,-1%,60%,-2
COc1ccc(C(C)C)cc1S(=O)(=O)N1CCN(c2ccccc2)CC1,16%,-2%,0%,1%,8.9µM*,-3
CSc1cccc(NC(=O)CC(c2ccc(F)cc2)N2Cc3ccccc3C2=O)c1 (stereo not drawn),/,/,-9%,/,-20%,/
Cc1cccc(OCCOCCn2c(-c3ccc(Cl)cc3)nc3ccccc3c2=O)c1C,/,/,-2%,/,0%,/
COc1ccc(Cl)cc1NC(=O)Cn1nc(Cc2ccncc2)c2ccccc2c1=O,/,/,-14%,/,-19%,/
Cc1ccc(C(C(=O)NC2CCCC2)N(C(=O)Cc2cccs2)c2ccc3c(c2)OCCO3)cc1 (stereo not drawn),4%,-1%,-27%,1%,10µM*,-3
Cc1cccc(-c2nc3c4ccccc4nc(NCc4ccccc4Cl)n3n2)c1,/,/,11%,/,7%,/
COc1ccc(-c2cc3nc(-c4ccccc4)cc(N4CCCC(O)C4)n3n2)cc1 (stereo not drawn),34%,3%,3%,1%,?,0
CC1CCN(CCCCOc2ccccc2[N+](=O)[O-])CC1,-3%,0%,8.9µM*,0%,-1%,2
COc1cc2c(cc1OC)C(COc1ccccc1OC)N(C(=O)C(C)C)CC2 (stereo not drawn),0%,11%,14%,2%,17%,0
O=C(CSc1nnc(Cc2cccs2)n1C1CCCCC1)N1CCCc2ccccc21,-6%,1%,?,0%,3.5µM*,-3
SMILES,uPA generation,GLP1R ag,GLP1R cytotox,MmCpn inh,GLP1R inv ag,CCT modulator
Cc1sc2ncnc(SC(C)C(=O)N3c4ccccc4Sc4ccccc43)c2c1C (stereo not drawn),4%,0%,-12%,-6%,8.9µM*,-1
O=C(N/N=C\c1c(O)ccc2ccccc12)c1ccc(O)cc1,?,-4%,?,1%,?,1
CCOC(=O)c1nc(C)nc(Sc2n[nH]c(-c3ccc(C(C)(C)C)cc3)n2)c1C,?,-7%,-14%,-1%,10µM*,0
CCSc1nc2c(c(=O)[nH]c(=O)n2C)n1CC(O)COc1ccc(Cl)cc1 (stereo not drawn),/,/,-18%,/,-4%,/
COc1ccc(CN(CCC(c2ccc3c(c2)OCO3)c2ccccc2OC)C(C)=O)cc1 (stereo not drawn),/,/,-2%,/,?,/
O=C(NCCc1c[nH]c2ccccc12)C(=O)c1c[nH]c2ccccc12,-15%,-5%,-30%,2%,4.5µM*,-87*
COc1ccc2cc(CNc3ccc(OC)c(OC)c3)c(=O)n(CC(=O)Nc3ccc(C)cc3)c2c1,/,2%,-4%,/,14%,/
O=S(=O)(c1ccccc1)N1CCC(O)(CSc2ccccc2)CC1,1%,14%,6%,-6%,10µM*,-1
Cc1ccc2c(c1)C(O)(c1c(C)[nH]c3ccccc13)C(=O)N2 (stereo not drawn),5%,-8%,-12%,0%[15.4 µM],3.2µM*,-2
Cc1ccc(/C=C/c2onc(C)c2S(=O)(=O)N2CCC(C(=O)N3CCN(C)CC3)CC2)cc1,-16%,6%,-31%,-2%,6.3µM*,-2
O=C(Nc1cccc(-c2nc3ncccc3o2)c1)c1ccc(-c2cccc(Cl)c2Cl)o1,/,/,-10%,/,4%,/
CCn1cc(CN2CCCC(C(=O)c3ccc(-c4ccccc4)cc3)C2)cn1 (stereo not drawn),-8%,10%,-27%,2%,8.9µM*,-2
c1ccc(-c2nnc(NC3=NCCC3)o2)cc1,-8%,-32%,11%,-1%,?,-3
O=C1c2ccccc2C(=O)N1c1cccnc1,8%,1%,16%,/,18%,-44*
COc1ccc(C)cc1N(C(=O)c1ccccc1)c1nc2ccccc2s1,3%,-13%,-6%,-10%,?,-6
CCN(CC)S(=O)(=O)c1ccc2c(c1)N(CC(=O)N1CCN(c3cccc(C)c3C)CC1)C(=O)CO2,/,/,-15%,/,?,/
CC(C)c1ccc(NC(=O)N2CCN(c3ccc(Cl)c(Cl)c3)CC2)cc1,/,/,-23%,/,7.9µM*,/
Cc1ccc(CN2C(=O)c3ccccc3Sc3ccc(C(=O)NCCN4CCOCC4)cc32)cc1,?,-6%,?,3%,6.3µM*,0
Cc1ccc(NC(=O)CN(C)C(=O)c2ccc(NS(=O)(=O)c3cccc([N+](=O)[O-])c3)cc2)cc1,-7%,-1%,-10%,0%,11%,1
CCC(C)(C)c1ccc(OCCCC[n+]2ccc(C)cc2)c(C(C)(C)CC)c1,?,1%,?,3%,?,-2
COc1cc(CNC2CCCCCCC2)cc(Cl)c1OCC(N)=O,-13%,-5%,4%,0%,-18%,-2
